SW480 rereplic: induces DNA re-replication in SW480 colon adenocarcinoma cells; SW480 DNA re-replication, Hoechst DNA content imaging, 48 h; hit rate 1.8% among 340,000; Potency, µM (titrated, usually from 46.1 µM), without a hit: at the top dose re-replication activation, actives largely listed as activators; further: % of control where 0% means no effect; nearly all actives have a fitted effect of over 55% in size
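Image-based DNA-content assay: after two days of treatment, nuclei were labelled with the DNA dye Hoechst and imaged, and hits were compounds raising the count of nuclei showing high fluorescence intensity.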
MCF10A rerep: induces DNA re-replication in MCF 10a normal breast cells | MCF 10A DNA re-replication, Hoechst nuclear intensity, 48 h | Potency, µM (series often up to 46.1 µM), inactives show at the top dose activity, positive = re-replication, actives largely listed as activators | hit rate 2.9% among 350,000 | AID 624296; further: % of control where 0% means no effect; nearly all actives have a fitted effect of over 50% in size
PINK1 modulator: modulators of PINK1 expression | PINK1 immunofluorescence, high-content cytometry, 24 h | Potency, µM (titrated, usually from 76.6 µM), for inactives: at the highest dose activation (PINK1 increase), hits mostly activators | hit rate 0.2% among 410,000; active means well fitted activation curve with a large enough effect; inconclusive means small, poorly fitted or top-dose-only effect; cell line not stated here; further: % of control where 0% means no effect; nearly all actives have a fitted effect of over 65% in size
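Fluorescence from anti-PINK1 antibody, together with nuclear and cell stains, was scanned on a laser-scanning cytometer. Before staining, stable-line cells were incubated 24 hours with compounds at 5 concentrations; primary antibody 12 h at 10 degrees C.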
KB-3-1 tox: KB-3-1 parental cell cytotoxicity; KB-3-1 viability, CellTiter-Glo ATP luminescence, 72 h; Potency, µM (highest dose often 46.1 µM), usual class: cytotoxic; hit rate 1.4% among 400,000; AID 1347075; further: on the % scale 0 is the no-effect control and ±100 the full control effect; nearly all actives have a fitted effect of over 60% in size
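KB-3-1 cells, DMEM (no phenol red) + 10% FBS; compound by pin transfer, 72 h, 37 °C. Readout: CellTiter-Glo luminescence after 10 min. Data normalized, curve-fitted.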
KB-V1 MDR tox: KB-V1 MDR subline cytotoxicity | Potency, µM (series often up to 46.1 µM), most hits filed as cytotoxic | hit rate 3.4% among 400,000 | AID 1347076 | KB-V1 MDR cells viability, CellTiter-Glo, 72 h; further: on the % scale 0 is the no-effect control and ±100 the full control effect; nearly all actives have a fitted effect of over 60% in size
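qHTS viability screen in drug-selected KB-V1 MDR cells: 72 h compound treatment at 37 degrees C, ATP luminescence end point.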
An asterisk follows results filed as active; i = inactive; u = inconclusive; x = not tested or not shown; [ ] = another dose, or the depositor's remark. Sampled rows, rich in hits. Any-hit rate of the full collection: about 6.7%. Unless noted, the call rests on the fitted dose curve; in most records, active means well fitted curve in the direction sought with a large enough effect; inconclusive means small, poorly fitted or top-dose-only effect, or another doubt; inactive means no such curve, though single readings can be large; an effect the other way counts as inactive or inconclusive. Potency means the concentration at half of the fitted maximal effect.

SMILES	SW480 rereplic	MCF10A rerep	PINK1 modulator	KB-3-1 tox	KB-V1 MDR tox
Cc1ccc(C(=O)C[n+]2ccc(Cc3ccccc3)cc2)cc1	-2%	11%	0%	4.6µM*	i
O=C(CNCc1ccccc1)Nc1ccc(Cl)cc1	u	18µM*	6%	10µM*	u
COc1cc([N+](=O)[O-])ccc1NC(=O)N1CCN(c2cc(-c3noc(C)n3)ccc2C)CC1	x	x	-4%	i	u
O=C(Nc1ccc2c(c1)OCCO2)c1cccc2nc3ccccc3nc12	5%	u	1%	u	6.5µM*
O=C(N/N=C/c1cc(Cl)cc(Cl)c1O)c1ccncc1	u	u	3%	u	u
CCC(=O)Nc1sc2c(c1C(=O)Nc1ccc(Br)cc1)CCCCC2	x	x	1%	i	i
COc1ccc(S(=O)(=O)N2CCc3ccccc32)cc1NC(C)=O	u	8.2µM*	6%	23µM*	u
COc1ccc(CNC(=O)c2ccc3nc(CCc4ccccc4)oc3c2)c(OC)c1	x	x	0%	i	i
CCCC(=O)N1CCCC1(C)C(=O)Nc1ccc2c(c1)CCN2C(C)=O (configuration not stated)	x	x	0%	i	i
COc1cccc(CNC(=O)c2cnn(-c3ncc4c(n3)-c3ccccc3CCC4)c2C)c1OC	x	x	1%	x	x
COc1ccc(OCC(O)Cn2c(=N)n(CCN3CCCCC3)c3ccccc32)cc1 (configuration not stated)	u	26µM*	2%	u	i
CCOc1cc(NC(=O)CCl)c(OCC)cc1NC(=O)CCl	3.3µM*	6.5µM*	7%	21µM*	u
Cc1ccccc1S(=O)Cc1ccc(C(=O)N2CCN(c3cccc(C)c3C)CC2)o1 (configuration not stated)	x	x	2%	x	x
CCOC(CNC(=O)c1ccc(N2CCc3ccccc32)c([N+](=O)[O-])c1)OCC	-30%	17%	14%	u	2.6µM*
Cc1ccc(C)c(N2CCN(C(=O)c3cc4c(C)nc5ccccc5c4o3)CC2)c1	-9%	21µM*	4%	i	i
CCc1n[nH]c(=S)n1/N=C/C(C)=C\c1ccccc1	0%	15%	0%	u	7.3µM*
O=C(NCCCN1CCOCC1)c1cc(-c2ccccc2)nc2ccccc12	-4%	6%	0%	i	i
O=C1C2C(c3ccccc3)C=CC(c3ccccc3)C2C(=O)N1CCO (configuration not stated)	-2%	-3%	x	i	i
CCc1nc(SCC(=O)Nc2cc(OC)ccc2OC)c2c(C)c(C)sc2n1	-12%	u	6%	i	u
CCOC(=O)Cc1csc(NC(=O)c2cc(C)c(C)s2)n1	-1%	0%	3%	u	18µM*
Clc1ccc(-c2ccc(/C=N/Nc3cc(N4CCOCC4)nc(N4CCOCC4)n3)o2)cc1	13µM*	u	6%	u	u
CCOc1ncccc1C(=O)OCC(=O)NCc1ccccc1	-29%	-29%	0%	i	i
COc1ccc2nc(N=NC3=C(O)CC(C)(C)CC3=O)sc2c1	2.1µM*	24%	-1%	u	i
O=C1CC(c2nc(-c3ccc(Cl)cc3)no2)CN1c1ccc2c(c1)OCCO2 (configuration not stated)	x	x	1%	i	i
Cc1cccc(N=C2NN=C(c3ccccc3F)CS2)c1C	23%	9%	1%	i	i
SMILES	SW480 rereplic	MCF10A rerep	PINK1 modulator	KB-3-1 tox	KB-V1 MDR tox
Cc1ccc(C)c(NC(=O)N2CCN(c3nnc(C)c4c(C)n(-c5ccccc5)nc34)CC2)c1	x	x	2%	i	i
CC1C(=O)N(Cc2ccccc2F)c2ccccc2N1C(=O)c1c(F)cccc1F (configuration not stated)	7%	21µM*	-1%	u	i
O=C(COC(=O)C1=COCCO1)NC1CCCCC1	9%	1%	3%	i	i
Cc1cnc(-c2nc3ccccc3n2C(C)C(=O)Nc2c(C)cccc2C)cn1 (configuration not stated)	x	x	x	i	u
O=S(=O)(NC1CC1)c1ccc(S(=O)(=O)N2CCC3(CC2)OCCO3)cc1	-8%	-7%	0%	i	u
CCN(Cc1cccs1)C(=O)CN1C(=O)NC(c2ccccc2)(c2ccccc2)C1=O	-8%	-14%	0%	i	i
CCOC(=O)c1c(-c2ccc(OC)cc2)nc2nonc2c1N	-12%	-5%	-2%[38.3 µM]	u	13µM*
CCCC(C)C(=O)Nc1nc(C)c(-c2csc(Nc3ccccc3OC)n2)s1 (configuration not stated)	7%	21µM*	4%	i	i
Cc1cccc(NC(=O)c2cc(NC(=O)C3CC=CCC3C(=O)O)ccc2N2CCOCC2)c1 (configuration not stated)	0%	-3%	13%[38.3 µM]	i	i
O=C(/C=C/c1ccc(F)cc1)c1ccccc1Br	x	u	-2%	23µM*	u
CCOC(=O)c1sc2nc3c(cc2c1N)COC(C)(C)C3	0%[9.22 µM]	u	0%	u	i
CC(C)(C)n1nnnc1C(c1ccc(Cl)cc1)N1CCCc2ccccc21 (configuration not stated)	-4%	3%	2%	i	u
CCSc1nnc(NC(=O)CSc2nc3c(c(=O)n2CC)SC(C)C3)s1 (configuration not stated)	-2%	10%	3%	6.5µM*	2.6µM*
COc1ccc(Nc2nc(NCCN3CCOCC3)nc(Nc3ccc(OC)cc3)n2)cc1	11%	9%	5%	i	i
COc1ccc(C(=O)/C=C/c2cc(C(=O)O)cc3c2OCOC3)c(O)c1	3%	18µM*	9%	i	i
Cc1ccccc1OCC(O)CO (configuration not stated)	-3%	2%	x	x	x
Cc1ccnc(NC(=O)c2ccc3c(c2)OCO3)c1	-19%	0%	-2%	16µM*	18µM*
COc1cccc(N2CCN(C(=O)c3cc(C)oc3C)CC2)c1	u	u	6%	23µM*	15µM*
CCN(CC)c1ccccc1/C=C/[n+]1ccc(CCCCI)c2ccccc21	x	x	x	3.7µM*	u
COc1cc(NS(=O)(=O)c2ccc(Br)cc2)c(OC)cc1NC(=O)c1ccco1	6%	-1%	0%	i	8.2µM*
Cc1ccc2nc3c(cc2c1)c(C)nn3-c1ccccc1	7.3µM*	u	7%	i	i
COC1C(O)C(CO)OC1n1cnc2c(=O)[nH]c(N)nc21 (configuration not stated)	x	x	0%	x	x
COc1ccc(Cl)cc1NC(=O)CSc1nc(=O)n(Cc2ccco2)c2c1CCC2	x	x	-1%	i	i

Compound activity: PubChem, National Center for Advancing Translational Sciences (NCATS)
